From PubChem BioAssay
Sampled rows, rich in hits. Any-hit rate of the full collection: about 9%.
ALDH1A1 block: ALDH1A1 (human) enzyme inhibition. hit rate 7.3% among 220,000. Purified ALDH1A1, NADH fluorescence, propionaldehyde substrate. P00352. Potency, µM (top dose mostly 75.3 µM), inactives show at the top dose activity, negative = inhibition, most hits filed as inhibitors. AID 1030;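 further: potency means the concentration at half of the fitted maximal effect; plate controls were no enzyme wells and a reference inhibitor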
IMPase cell inh: cell-permeable inhibitors of inositol monophosphatase (IMPase); P97697; CHO-M1 cells, IP1 accumulation, HTRF TR-FRET ratio; inhibition (IP1 accumulation), % at 46.1 µM; 120,000 tested, under 10 active; AID 901; active means well fitted curve in the direction sought with a large enough effect in the signal ratio, not every such curve was filed as active; inconclusive means small, poorly fitted or top-dose-only effect, or a change in a side signal; inactive means no such curve, though single readings can be large or run the other way; the % refers to the signal ratio;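 further: cells stimulated with carbachol in lithium chloride buffer; plate controls were DMSO basal wells for no effect and reference inhibitor wells for full effect; higher means more IMPase inhibition seen as more IP1 and lower FRET ratio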
Target sequence (P97697 whole entry, looked up): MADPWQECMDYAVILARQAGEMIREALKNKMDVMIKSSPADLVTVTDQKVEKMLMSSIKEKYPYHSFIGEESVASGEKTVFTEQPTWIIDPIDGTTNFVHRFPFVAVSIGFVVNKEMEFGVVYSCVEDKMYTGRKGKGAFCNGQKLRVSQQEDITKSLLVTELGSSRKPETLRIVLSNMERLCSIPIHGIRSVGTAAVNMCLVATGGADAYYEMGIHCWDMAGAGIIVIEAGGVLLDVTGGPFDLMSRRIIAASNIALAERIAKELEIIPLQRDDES
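Measured: the HTRF emission ratio (665/620 nm) plus the 620 nm donor channel, each fitted to the Hill equation to give AC50. Cells were CHO-M1 given compounds up to 46 uM and a 30 min carbachol stimulation at 37C.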
HPGD block: inhibitors of human 15-hydroxyprostaglandin dehydrogenase (HPGD); purified HPGD, NADH fluorescence kinetic, PGE2 substrate; AID 894; P15428; hit rate 4.3% among 150,000; Potency, µM, inactives show top-dose activity change, negative = inhibition, most hits filed as inhibitors; further: potency means the concentration at half of the fitted maximal effect
Target sequence (P15428 whole entry, looked up): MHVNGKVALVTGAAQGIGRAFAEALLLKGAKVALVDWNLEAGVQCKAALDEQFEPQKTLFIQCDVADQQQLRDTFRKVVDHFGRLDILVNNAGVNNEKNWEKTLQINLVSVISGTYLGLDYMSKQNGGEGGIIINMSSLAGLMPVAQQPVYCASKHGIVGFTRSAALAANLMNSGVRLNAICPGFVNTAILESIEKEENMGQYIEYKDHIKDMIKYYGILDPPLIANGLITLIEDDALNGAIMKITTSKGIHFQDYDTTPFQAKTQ
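NADH formation kinetics: reaction with 30 uM PGE2 and 1 mM NAD+ (final), 20 nM enzyme, Tris-HCl pH 8 with Tween 20, after 15 min compound preincubation at room temperature. Fluorescence change, last versus first of five reads.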
Numbers without * were called inactive; ? = inconclusive; . = not tested or not shown; [ ] = dose if it differs, or a comment. Unless noted, the call rests on the fitted dose curve; in most records, active means well fitted inhibition curve with a large enough effect (not every such curve was filed as active); inconclusive means small, poorly fitted or top-dose-only effect, or another doubt; inactive means no such curve, though single readings can be large or run the other way. Unless noted, on the % scale 0 is the no-effect control and ±100 the full control effect.

SMILES	ALDH1A1 block	IMPase cell inh	HPGD block
NS(=O)(=O)c1ccc(NC(=O)CSC2CCCCC2)cc1	4%	-1	-6%
COc1ccc(CCNC(=O)C(=O)NCc2ccc(C(C)C)cc2)cc1OC	0.79µM*	3	-19%
Cc1c(C(=O)OCCOC(C)C)[nH]c2c1C(=O)CC(c1ccco1)C2 (stereo not drawn)	25µM*	12	-10%
COc1cc(NC(=S)NC(=O)c2ccco2)ccc1NC(=O)C(C)C	-11%	.	.
CCCCCCCC1=Cc2ccccc2C(CC(C)=O)N1C(=O)OC (stereo not drawn)	0%[13.5 µM]	.	-8%
CN(C(=O)COc1ncnc2sccc12)c1ccccc1	4%	.	.
O=C(O)c1cc(NN=Nc2cccc([N+](=O)[O-])c2)cc([N+](=O)[O-])c1	20µM*	.	.
CC1CCC(C(C)C)C(=O)C1 (stereo not drawn)	-6%	.	-7%
O=C(COC(=O)C1(c2ccc(F)cc2)CCCC1)N1CCN(C(=O)c2ccco2)CC1	20µM*	-8	-2%
CCCN1CCN(C(=O)Nc2ccc(C(=O)OCC)cc2)CC1	-12%	-2	-18%
Cc1c(-n2c(SC(C)C(=O)NC(N)=O)nc3ccccc3c2=O)c(=O)n(-c2ccccc2)n1C (stereo not drawn)	5%	.	.
Cc1nc(NC2CCCCC2)c2nc(-c3ccccc3)n(C(C)CN(C)C)c2n1 (stereo not drawn)	?	.	-29%
COC(=O)C1=C(C(=O)OC)[C@@H]2N(C)c3ccc(OC)cc3[C@@]23C[C@@H](C(=O)OC)N(S(=O)(=O)c2ccc(C(F)(F)F)cc2)C3=N1	9%[13.5 µM]	.	4%
O=c1c2cn[nH]c2[nH]c(=S)n1-c1cccc(Cl)c1	?	.	-17%
CCCCC(=O)NC(c1cccs1)c1cc(Cl)c2cccnc2c1O (stereo not drawn)	7.1µM*	.	.
Clc1ccc(-c2nnc3n2CCCCC3)cc1	-1%	-4	16µM*
Cc1ccc(C2Oc3ccccc3C3=C2C(c2cccs2)n2ncnc2N3)cc1 (stereo not drawn)	11µM*	7	-14%
COc1ccc(C(=O)NC(=S)Nc2cc(C)ccn2)cc1[N+](=O)[O-]	0.32µM*	.	-9%
O=C(Nc1cccc(F)c1)C1CCN(c2nnnn2-c2ccccc2)CC1	22µM*	7	-10%
C[C@H](NC[C@H](O)CP(=O)(O)Cc1ccccc1)c1ccc(Cl)c(Cl)c1	4%	0	-3%
O=S(=O)(NCCNc1ncc(C(F)(F)F)cc1Cl)C(F)(F)F	13%	.	.
CCCN(CCC)c1nc(NC2CCN(C(=O)OCC)CC2)nc(OC)n1	?	0	-14%
CCOc1ccc(CN(CCC#N)C(=S)NC(=O)c2ccccc2)cc1	?	-1	-9%
S=c1nc(-c2csc3c2CCCC3)[nH][nH]1	11µM*	.	.
Cc1nc(NC(=O)CSc2ccccc2N)sc1C	22µM*	4	-19%
SMILES	ALDH1A1 block	IMPase cell inh	HPGD block
COc1ccccc1C(=O)Nc1ccc2c(c1)OCO2	7%	11	-13%
CCC(CC)NC(=O)Cc1ccc(F)cc1	-8%	.	.
N#Cc1c(N)sc(=S)c2c1CCCC2	?	-29	-11%
COc1ccc(NC(C)=O)cc1S(=O)(=O)N1CCN(C/C=C/c2ccccc2)CC1	-2%	.	.
C=CCn1c(SCC(=O)N2CCOCC2)nc(O)c(Cc2ccccc2)c1=O	7%	4	-8%
CN(N=O)C(=O)N[C@H]1C(O)C(O)C(CO)O[C@@H]1O (stereo partly drawn)	-4%	.	0%
CC(C)CNS(=O)(=O)c1ccc(NC(=O)Cn2nc(-c3ccc(F)cc3)ccc2=O)cc1	5%	.	7.9µM*
Cc1o[nH]c(=O)c1CC[C@H](N)C(=O)O	6%	-2	-7%
O=C(NNC(=O)c1ccccc1-n1cccc1)c1ccc(Cl)cc1Cl	3%	3	-8%
CCOC(=O)c1cc(-c2ccc(C)cc2)n(CCC(=O)NCCCOC)c1C	4%	-1	-28%
COC(=O)CCC(=O)Nc1sc(C)c(C)c1C(N)=O	13µM*	-4	14µM*
CCCCCCCN(C(=O)CCl)c1ccccc1C	0.5µM*	14	-4%
CCCCN(C)CCC(=O)Nc1ccc2c(c1)CCC2	14%	.	.
Cc1c(C(=O)N2CCN(Cc3ccccc3)CC2)sc2ncnc(N3CCOCC3)c12	25µM*	-4	-20%
[O-]/[N+](=C\c1ccc(F)cc1)c1ccccc1	20µM*	3	-7%
Cc1ccc(NC(=O)CCn2nnc3ccccc32)cc1	2%	.	.
O=C(Nc1ccc2c(c1)OCO2)N1CCN(c2ccc(F)cc2)CC1	1%	.	.
CN1CCN(CP(=O)(N2CCOCC2)N2CCOCC2)CC1	10%	-12	-10%
O=C(CSC1CC(=O)N(c2ccc(C(=O)O)cc2)C1=O)Nc1ccc2ccccc2c1 (stereo not drawn)	-15%	.	.
COc1ccc(-n2c(SCC(=O)NCCC(C)C)nc3ccsc3c2=O)cc1	20µM*	?	?
Cc1ccsc1/C=N/NC(=O)C1C(=O)NCC1c1ccccc1 (stereo not drawn)	5%	.	.
O=C1C2C3CCC(C3)C2C(=O)N1Cc1ccco1 (stereo not drawn)	12µM*	.	-1%
Cc1cccc(-n2ncc3c(N4CCOCC4)ncnc32)c1	?	.	-6%
O=C(c1cnccn1)N1CCC2(CC1)CCN(c1ccncc1)CC2	10%	.	2%
Cc1ccc(-n2nnnc2SCC(=O)c2cc(C)n(CC3CCCO3)c2C)cc1 (stereo not drawn)	0%	2	-2%
SMILES	ALDH1A1 block	IMPase cell inh	HPGD block
NC(=O)CSc1nc2c(sc3ccccc32)c(=O)n1CCCC(=O)NCC1CCCO1 (stereo not drawn)	-14%	.	.
O=C(CN1CCN(C(c2ccccc2)c2ccccc2)CC1)N1CCOCC1	-12%	19	-3%
Cc1ccc(C)c(N(CC(=O)NCCSCc2ccco2)S(C)(=O)=O)c1	3.5µM*	-22	-14%
O=[N+]([O-])c1ccc(CN2CCN(c3ccc4ccccc4n3)CC2)cc1	0%	.	.
O=C(C1CCCCC1)N1CCC(n2nnc3ccccc32)CC1	14µM*	-3	-4%
CNC(=O)c1nn(-c2ccc(Cl)cc2)ccc1=O	-8%	3[1.84 µM]	-23%
O=C(CSc1nnnn1Cc1ccccc1)Nc1ccc2c(c1)OCO2	-47%	10	-22%
CCOc1ccccc1-c1nnc(SCc2ccc(Cl)cc2)o1	.	8	.
Cc1nn(-c2ccccc2C(=O)O)c(=O)c2ccccc12	-2%	8	-6%
Cc1ccc(C(=O)Nc2cccc(C(=O)NCc3ccccc3)c2)o1	-2%	-1	-19%
CCCNC(=O)OC[C@@H]1O[C@H](CCO/N=C(\C)CCN2CCCCc3nc(C)c(C)cc32)C=C[C@@H]1Oc1ccc(OC)cc1	-8%[13.5 µM]	.	.
COc1ccc(Cn2c(=S)[nH]c3ccccc32)cc1	-4%	.	.
Cc1ccc(S(=O)(=O)N(C)Cc2ccc(-c3nnc4n3CCC4)cc2)cc1	-9%	9	4.5µM*
COc1cc(CN2CCN(c3cccc(C)c3C)CC2)cc(OC)c1O	-9%	0	-9%
Cc1cc(C(C#N)c2ccccc2F)n2ncnc2n1 (stereo not drawn)	16µM*	.	.
O=C(Nc1cnn(Cc2ccc(Cl)cc2)c1)c1ccc([N+](=O)[O-])cc1	5%	8	-13%
COc1ccc(CN2CCN(C(=O)C3CCC(CNS(=O)(=O)c4ccc(C)cc4)CC3)CC2)c(OC)c1OC (stereo not drawn)	20µM*	.	.
Cc1sc2nc(SCC(=O)NCc3ccco3)n(Cc3ccccc3)c(=O)c2c1C	-2%	2	-7%
CNS(=O)(=O)c1ccc(C)c(S(=O)(=O)NC)c1	-2%	.	-2%
CCCCN(CC)Cc1ccc(CNC(=S)Nc2cccc(F)c2)o1	14µM*	.	.
COc1cc2cc(C(c3nnnn3C3CCCC3)N3CCCCC3)c(=O)[nH]c2cc1OC (stereo not drawn)	?	-13	-22%
